# Shown are actives, neighbours in structure and some others; about 3% of the full set was active somewhere.
# SENP8 block-1: SENP8 protease inhibitors, primary screen, biochemical, luminescence. Sentrin-specific protease 8 (Homo sapiens), Q96LD8. purified SENP8, Z-RLRGG-aminoluciferin cleavage. inhibition, % at 10 µM. 1.2% of 330,000 active. AID 2540, 2010; in the data active means inhibition above about 50%
# Target sequence (Q96LD8 whole entry, looked up): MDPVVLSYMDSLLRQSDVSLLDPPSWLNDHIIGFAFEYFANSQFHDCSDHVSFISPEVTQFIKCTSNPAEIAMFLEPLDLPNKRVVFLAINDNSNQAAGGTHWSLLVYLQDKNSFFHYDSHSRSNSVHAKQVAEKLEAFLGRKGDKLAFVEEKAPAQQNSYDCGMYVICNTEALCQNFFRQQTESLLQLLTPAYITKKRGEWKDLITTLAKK
# SENP8 block-2: human SENP8 protease inhibitors, primary screen, biochemical, fluorescence, Nedd8 protein substrate, uHTS; Sentrin-specific protease 8 (Homo sapiens), Q96LD8; recombinant SENP8; inhibition, % at 20 µM; 0.64% of 360,000 active; in the data active means inhibition mostly above about 40%, no sharp cut-off; inactive means mostly below about 27%
# SENP7 block: SENP7 protease inhibitors, primary screen, biochemical, luminescence, uHTS | Sentrin-specific protease 7 (Homo sapiens), Q9BQF6 | recombinant SENP7, Z-RLRGG-aminoluciferin luminescence, 40 min | inhibition, % at 5 µM | 1.5% of 330,000 active | AID 434973, 2010;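 active means inhibition above about 50% at the single test dose, limit read from the data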;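 further: plate controls were DMSO with enzyme for no effect and no enzyme buffer wells for full effect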
# Target sequence (Q9BQF6 706-1050 limits assumed): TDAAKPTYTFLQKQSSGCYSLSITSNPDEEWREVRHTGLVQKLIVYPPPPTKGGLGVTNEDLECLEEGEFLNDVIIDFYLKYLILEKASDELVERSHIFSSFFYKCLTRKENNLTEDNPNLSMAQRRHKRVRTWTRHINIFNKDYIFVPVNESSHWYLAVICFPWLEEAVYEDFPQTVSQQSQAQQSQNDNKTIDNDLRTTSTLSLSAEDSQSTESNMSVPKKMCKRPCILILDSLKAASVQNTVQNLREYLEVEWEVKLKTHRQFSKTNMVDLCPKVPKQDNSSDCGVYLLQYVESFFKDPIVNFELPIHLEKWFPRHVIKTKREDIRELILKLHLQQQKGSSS
# PPC-1+TRAIL kill: compounds killing PPC-1 cancer cells with TRAIL present, primary screen, TRAIL potentiator project, ATPLite luminescence, uHTS; PPC-1 cells + TRAIL, ATPLite viability luminescence; cell killing (% activity), % at 4 µM or 5 µM; 0.41% of 220,000 active; AID 1443, 2008;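 active means cell killing above 50% in the first pass at 4 µM, then a duplicate retest at 5 µM averaging 50% or more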;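 further: plate controls were cells with TRAIL plus DMSO for no effect and medium-only wells lacking cells for full effect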
# TRAIL sens C8: viability loss with TRAIL in NB7+C8 cells, primary screen, TRAIL sensitizer project, cell-based, ATPlite luminescence. inhibition (viability loss, TRAIL sensitization), % at 10 µM. 1% of 360,000 active;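 active means compounds causing at least 50% loss of cell viability in the single-dose screen, relative to plate controls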
# SENP6 inh: SENP6 protease inhibitors, primary screen, biochemical, luminescence, uHTS; Sentrin-specific protease 6 (Homo sapiens), Q9GZR1; Recombinant SENP6 catalytic domain, aminoluciferin luminescence; inhibition, % at 10 µM; 1.8% of 330,000 active; AID 2599, 2010;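 active means inhibition above about 50% at the single tested dose, limit read from the data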;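 further: plate controls were DMSO wells with enzyme for no effect and DMSO wells lacking enzyme for full effect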
# SENP8 inh conf: human SENP8 protease inhibitors, confirmation, biochemical, Nedd8 protein substrate, single concentration; shares compounds with SENP8 block-2; purified SENP8, Nedd8-AMC/pro-Nedd8 cleavage fluorescence, 30 min; inhibition, % at 25 µM; 15% of 1,400 active; in the data active means inhibition mostly above about 39%, no sharp cut-off; inactive means mostly below about 34%
# An asterisk follows results filed as active; · = not tested or not shown.
SMILES,SENP8 block-1,SENP8 block-2,SENP7 block,PPC-1+TRAIL kill,TRAIL sens C8,SENP6 inh,SENP8 inh conf
COC(=O)c1cnc(Nc2cccc(C(F)(F)F)c2)c([N+](=O)[O-])c1,0,33*,2,-1,-4,1,16
COc1ccc([N+](=O)[O-])cc1NC(=S)NC(=O)C(C)(C)C,2,40*,2,0,9,-1,27
Cc1c(C(=O)N(C)C)sc(NC(=O)c2cc([N+](=O)[O-])cc([N+](=O)[O-])c2)c1C#N,-3,44*,8,20,-5,-2,28
Cc1onc(-c2c(Cl)cccc2Cl)c1C(=O)N=S(C)(=O)c1ccccc1 (centres undefined),-4,41*,2,-10,2,-7,8
O=[N+]([O-])c1ccc(NN=C2CC3CCC2C3)c([N+](=O)[O-])c1 (centres undefined),·,41*,·,·,1,·,-1
O=C(NNc1ccccc1[N+](=O)[O-])Nc1cccc(Cl)c1,1,40*,2,8,31,-5,25
Cc1cc(C)c(NC(=O)C2CCCN2CCC(C)C)c(C)c1 (centres undefined),-2,23,-1,-8,12,-3,·
CCOC(=O)C1(Cc2cccc(OC)c2)CCCN(C(=O)c2cc(C)on2)C1 (centres undefined),-4,0,-11,·,1,-7,·
Cc1ccc(Nc2cc(=O)oc3ccccc23)c(C)c1,-5,8,-2,5,15,-2,·
CSc1nnc(C)c(/C=C/NOCc2ccc(Cl)cc2)n1,3,44*,7,14,-7,25,40
Cc1ccc(OCC(=O)NCCN2CCOCC2)cc1C,8,43*,6,6,-7,3,8
O=[N+]([O-])c1ccc(CNc2ccc(Cl)cc2)s1,-1,42*,27,·,-7,19,13
CCOc1ccc(NC(=S)Nc2cc(OC)c(Cl)cc2OC)cc1,1,44*,9,21,8,11,7
Cc1ccc(-c2nc3ccccc3nc2Cl)cc1,-7,13,1,0,-14,-10,·
COc1ccc(N2CCN(C(=O)C3CCCN(S(=O)(=O)c4c(C)noc4C)C3)CC2)cc1 (centres undefined),-2,11,-5,7,-1,-8,·
O=[N+]([O-])c1c(NCCCO)cc(SCc2ccco2)c2nonc12,11,42*,14,-9,5,45,29
CC1=CC(=C2C(=O)c3ccccc3C2=O)C=C(C)N1C,-3,27,-2,11,14,5,·
CCOC(=O)C1(Cc2ccccc2C)CCCN(Cc2ccc(NC(C)=O)cc2)C1 (centres undefined),-8,9,-4,26,2,-8,·
CC(c1c(O)c2ccccc2[nH]c1=O)C1(C)CCC(O)C(C)(C)O1 (centres undefined),-13,44*,1,2,1,-16,19
Cc1cc(C)c(NC(=O)c2ccc(CN3CCc4ccccc4C3)cc2)c(C)c1,-3,45*,8,-23,0,11,19
CCOC(=O)C1C2C=CC3(CN(Cc4cccs4)C(=O)C13)O2 (centres undefined),2,45*,-5,4,2,-1,6
COc1ccc(-c2cc(=O)c3c(O)c(OC)c(OC)c(OC)c3o2)cc1,·,19,·,·,1,·,·
COc1cccc(-c2nnc(NC(=O)c3cccs3)s2)c1,7,-406,8,40,28,32,·
CCOC(=O)C1C(=O)CC(C)(O)C(C(=O)OCC)C1c1ccc([N+](=O)[O-])cc1 (centres undefined),-1,46*,0,6,10,-9,27
COCCN(CC(=O)Nc1cccc(C)c1C)C(=O)c1cc2c(s1)CCC2,9,-48,-2,·,-2,5,·
SMILES,SENP8 block-1,SENP8 block-2,SENP7 block,PPC-1+TRAIL kill,TRAIL sens C8,SENP6 inh,SENP8 inh conf
COc1c(O)cc(O)c2c(=O)cc(-c3ccccc3)oc12,4,69*,-3,·,14,8,21
CC1=NN(c2ccccc2)C(=O)C1N=Nc1ccc(C)cc1 (centres undefined),-2,·,3,-4,·,4,·
O=C(Cc1cccc(NC(=O)C2CCCN(C(=O)CCc3ccccc3)C2)c1)Nc1ccc(C(=O)N2CCCCC2)cc1 (centres undefined),·,2,·,·,-10,·,·
COc1cccc(OC)c1C(=O)OCC(=O)NCCNC(=O)COC(=O)c1c(OC)cccc1OC,·,4,·,·,-9,·,·
CCc1cc(C(=O)Nc2cc(S(=O)(=O)N3CCOCC3)ccc2N2CCN(CC)CC2)sc1C,·,-8,·,·,4,·,·
Cc1nc2ccc(NC(=O)c3ccccc3)cc2s1,4,2,1,27,8,-11,·
COc1ccc2c(c1)C(=O)N(c1ccc(C)cc1C)C(=O)C2,-6,2,-1,24,-1,19,·
Cc1[nH]cnc1CN1CCc2c(c3ccccc3n2C)C1=O,12,84*,17,·,-5,21,76*
CC(=O)Nc1cccc(NC(=S)Nc2ccc(F)cc2F)c1,1,2,5,3,5,-7,·
Cc1c(C(=O)N2CCOCC2)c(S(=O)(=O)Nc2ccc(C(C)C)cc2)c(C)n1C,-2,12,2,·,-10,8,·
O=C(N/N=C\c1ccc([N+](=O)[O-])o1)c1cncc(Br)c1,14,66*,4,26,24,11,24
CCCCOc1ccc(/C=N/NC(=S)Nc2cc(C)ccc2C)cc1,2,5,-2,22,-11,10,·
CN(N=O)c1ccc(C=C2C=Cc3ccccc32)cc1,·,51*,·,·,18,·,3
Cc1ccccc1-c1nc2ccccc2c(=O)o1,·,-30,·,·,-9,·,·
Cc1ccccc1NC1=NC(=S)N(CC(N)=O)C12CCOC(C)(C)C2 (centres undefined),0,9,-1,19,-2,-4,·
CCN(CC)c1ncnc2c1cnn2Cc1ccc(Cl)cc1,1,41*,5,-10,-4,13,3

# Screening data (PubChem)
